Some test systems named below: SR leukemia; RPMI-8226 leukemia; OVCAR-8 ovarian; OVCAR-5 ovarian; OVCAR-4 ovarian; SK-OV-3 ovarian; IGROV1 ovarian; HS 578T breast; NCI/ADR-RES ovarian; OVCAR-3 ovarian.
Holding throughout (experiment): NCI-60 one-dose screen, 48 h (100 = growth as untreated, 0 = no growth, -100 = all killed)
Settings in all cases: 10 µM unless noted

Structures are written as SMILES. The panel holds about 83,000 compounds, 20% with a hit somewhere; the sample as a whole holds those more often.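 For each line, cells grew in 96-well plates with the test compound present at a single concentration for 48 hours.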 A number with no mark means an inactive call. Calls of active or inactive are those of the source. Rule for the calls: active = growth percent below 10; inactive = the rest.

As for `Cc1nc2sc(C(=O)Nc3ccccc3)c(N)c2cc1C(=O)c1ccc(C(F)(F)F)cc1`, the growth was 81.9% in the test with SR leukemia; 102% in the test with RPMI-8226 leukemia; 101% with OVCAR-8 ovarian; 97.9% in the test on OVCAR-5 ovarian; 87.3% with OVCAR-4 ovarian; 69.3% in the test on SK-OV-3 ovarian. Further, the growth in the test with IGROV1 ovarian is 101%; with HS 578T breast, 85.6%; in the test on NCI/ADR-RES ovarian it was 99%.

As for `O=C1c2ccccc2-c2c1c1c(NCCCO)nc3ccccc3c1n2Cc1ccccc1`, the growth in the test on SR leukemia is 5.22% (active); with RPMI-8226 leukemia it was 46.2%; in the test with OVCAR-8 ovarian, 25.9%; in the test with OVCAR-5 ovarian it was 45.6%; with OVCAR-4 ovarian it was 10.7%; with SK-OV-3 ovarian, 23.8%. The growth is 15.7% with IGROV1 ovarian, 14.4% with OVCAR-3 ovarian and 3.37% (active) with NCI/ADR-RES ovarian.

Regarding `CN1CCN(C(=O)OCc2nc3c(N4CCOCC4)nc(-c4ccccc4)nc3n2C)CC1`, the growth in the test with SR leukemia was 2.5% (active); with RPMI-8226 leukemia, -28.7% (active); with OVCAR-8 ovarian, 4.37% (active); in the test on OVCAR-5 ovarian, -86.1% (active); with OVCAR-4 ovarian, -86.4% (active); in the test with SK-OV-3 ovarian, 61.5%. Besides, the growth with IGROV1 ovarian is -96.3% (active); in the test on HS 578T breast, -22% (active); in the test on NCI/ADR-RES ovarian it was -16.2% (active).

For the compound `Clc1cc(Cl)cc(N2N=C(c3cccc(Nc4ccncc4)c3)CC2c2ccc3c(c2)OCO3)c1` (centres undefined), the growth in the test with SR leukemia is 2.87% (active); in the test on RPMI-8226 leukemia, 11.3%; in the test on OVCAR-8 ovarian it was -21% (active); with OVCAR-5 ovarian, 86.7%; with OVCAR-4 ovarian, 14.9%; in the test on SK-OV-3 ovarian, 74.1%. Besides, the growth in the test on IGROV1 ovarian is 2.89% (active); in the test with OVCAR-3 ovarian, 52.3%; in the test on HS 578T breast, 50.6%; in the test on NCI/ADR-RES ovarian, 66.9%.

For `Nc1nc(SN=Nc2ccc(S(N)(=O)=O)cc2)c2[nH]cnc2n1`, the growth with SR leukemia is 5.59% (active); in the test with RPMI-8226 leukemia it was -15.3% (active); in the test on OVCAR-8 ovarian, 11.2%; in the test with OVCAR-5 ovarian it was 19.4%; in the test with OVCAR-4 ovarian, 34.7%; in the test with SK-OV-3 ovarian it was 7.11% (active). The growth in the test on IGROV1 ovarian is 39.8%; in the test on OVCAR-3 ovarian, -13.7% (active); in the test with HS 578T breast, 36.5%; in the test on NCI/ADR-RES ovarian, 17.6%.

As for `COc1ccncc1C#Cc1cncc(C(=O)Nc2ccc(CN3CCN(C)CC3)c(C(F)(F)F)c2)c1`, the growth with SR leukemia was 9.65% (active); in the test on RPMI-8226 leukemia, 25.8%; with OVCAR-8 ovarian it was 36.7%; with OVCAR-5 ovarian, 22.2%; in the test with OVCAR-4 ovarian it was 30.7%; in the test with SK-OV-3 ovarian it was 32.7%. Further, the growth with IGROV1 ovarian is 11.3%; in the test with OVCAR-3 ovarian it was 43.5%; in the test with HS 578T breast, 11.8%; in the test with NCI/ADR-RES ovarian, 54.6%.

For the compound `C[C@]12C[C@H]1CC[C@]1(C)[C@@H]2CC[C@@]23C[C@H](CC[C@H]21)[C@@](O)(CO)C3`, the growth is 63.3% in the test on SR leukemia; 95% in the test on RPMI-8226 leukemia; 102% in the test on OVCAR-8 ovarian; 92.9% with OVCAR-5 ovarian; 110% in the test on OVCAR-4 ovarian; 113% in the test with SK-OV-3 ovarian. In addition, the growth in the test with IGROV1 ovarian is 104%; in the test on OVCAR-3 ovarian, 111%; in the test with HS 578T breast it was 99.6%; in the test on NCI/ADR-RES ovarian, 97.7%.

In the case of `CCCCCN1C=C/C(=C\C(=O)N(C)c2cccc3ccccc23)c2ccccc21`, the growth with SR leukemia was 81.5%; in the test on RPMI-8226 leukemia it was 78.5%; with OVCAR-8 ovarian, 98.4%; in the test with OVCAR-5 ovarian, 109%; in the test with OVCAR-4 ovarian, 86.5%; in the test with SK-OV-3 ovarian, 99.6%. Besides, the growth with IGROV1 ovarian was 93.7%; in the test with OVCAR-3 ovarian, 96.9%; in the test with HS 578T breast, 99.9%; in the test on NCI/ADR-RES ovarian it was 106%.

For `N#Cc1ccc(-c2ccc3c(c2)NC(=O)/C3=C\c2ccc[nH]2)cc1`, the growth was 22.2% in the test on SR leukemia; 101% with RPMI-8226 leukemia; 101% with OVCAR-8 ovarian; 43.2% with OVCAR-5 ovarian; 43.3% in the test with OVCAR-4 ovarian; 62.6% in the test on SK-OV-3 ovarian. Besides, the growth in the test with IGROV1 ovarian is 66.2%; with OVCAR-3 ovarian, 88.8%; in the test with HS 578T breast it was 103%; in the test on NCI/ADR-RES ovarian it was 100%.

In the case of `S=c1[nH]cccc1-c1nnc2n1Nc1nc3ccc(Cl)cc3cc1CS2`, the growth is 85.6% in the test with SR leukemia; 98.1% in the test with RPMI-8226 leukemia; 102% in the test with OVCAR-8 ovarian; 95.3% in the test with OVCAR-5 ovarian; 101% with OVCAR-4 ovarian; 94.3% in the test with SK-OV-3 ovarian. Also, the figures for the growth in the test on IGROV1 ovarian, with HS 578T breast and in the test on NCI/ADR-RES ovarian were 90.1%, 89.3% and 99.3%, respectively.

For the compound `O=C(O)CCCCCCCCCCCCCCC(=O)O`, the growth in the test on SR leukemia was 101%; in the test with RPMI-8226 leukemia, 93.8%; with OVCAR-8 ovarian, 97.2%; in the test with OVCAR-5 ovarian it was 109%; with OVCAR-4 ovarian, 120%; in the test with SK-OV-3 ovarian, 102%. For the same compound, the growth is 100% in the test with IGROV1 ovarian, 101% in the test with OVCAR-3 ovarian and 103% with NCI/ADR-RES ovarian.

On to `CCN(CC)CCCC(Nc1c2ccc(Cl)cc2nc2ccc(OC)cc12)c1ccc(Cl)cc1` (centres undefined), for which the growth in the test on SR leukemia was -32.9% (active); with RPMI-8226 leukemia, -18.6% (active); in the test with OVCAR-8 ovarian it was -37.7% (active); with OVCAR-5 ovarian, 33.7%; with OVCAR-4 ovarian it was 20.3%; in the test with SK-OV-3 ovarian, 64.9%. Also, the growth with IGROV1 ovarian is -15.3% (active); in the test on OVCAR-3 ovarian, -17.6% (active); with HS 578T breast, -47.7% (active); with NCI/ADR-RES ovarian, -13.3% (active).

Turning to `CCC(C)C(N)C(=O)NNc1n[nH]c(=S)n1N` (centres undefined), the growth in the test with SR leukemia is 99.7%; with RPMI-8226 leukemia, 99.9%; in the test with OVCAR-8 ovarian, 97.8%; with OVCAR-5 ovarian it was 99.2%; in the test on OVCAR-4 ovarian it was 102%; in the test on SK-OV-3 ovarian, 99.3%. Also, the growth with IGROV1 ovarian is 105%; with OVCAR-3 ovarian it was 107%; in the test on HS 578T breast it was 91.6%; in the test on NCI/ADR-RES ovarian, 102%.

`C/C(=C(/c1ccccc1)c1ccc(OCC(O)CN2CCOCC2)cc1)c1ccccc1` (centres undefined): the growth in the test on SR leukemia was 47.2%; with RPMI-8226 leukemia, 75%; in the test with OVCAR-8 ovarian it was 88.5%; with OVCAR-5 ovarian, 87.2%; in the test with OVCAR-4 ovarian it was 89.3%; in the test on SK-OV-3 ovarian it was 91.3%. Also, the growth in the test on IGROV1 ovarian is 96.2%; in the test with HS 578T breast it was 90.8%; in the test on NCI/ADR-RES ovarian, 93.2%.

On to `COc1cc(-c2nc3sccn3c2-c2ccnc(NCCNS(=O)(=O)c3ccc(F)cc3)n2)ccc1F`, for which the growth in the test with SR leukemia is 8.1% (active); in the test on RPMI-8226 leukemia it was -39.4% (active); with OVCAR-8 ovarian it was -9.78% (active); in the test on OVCAR-5 ovarian it was 56%; in the test on OVCAR-4 ovarian, 10.8%; with SK-OV-3 ovarian, 22.9%. In addition, the growth in the test with IGROV1 ovarian is 3.95% (active); in the test on OVCAR-3 ovarian it was 25.3%; with HS 578T breast, 28.4%; with NCI/ADR-RES ovarian, 8.6% (active).

As for `COc1ccc2c(c1)OC1=C(C(=O)OC1)C2c1cc(OC)c(OC)c(OC)c1` (centres undefined), the growth with SR leukemia was 15.3%; in the test on RPMI-8226 leukemia, 11.5%; in the test on OVCAR-8 ovarian, 21.1%; with OVCAR-5 ovarian it was 32.7%; with OVCAR-4 ovarian, 56.3%; with SK-OV-3 ovarian, 13%. Moreover, the growth with IGROV1 ovarian is 49%; with OVCAR-3 ovarian, -55.9% (active); with NCI/ADR-RES ovarian it was 1.95% (active).

Regarding `Cc1cccc(Oc2ccc(Nc3ncnc4ccc(NC(=O)CNCCO)cc34)cc2Cl)c1`, the growth in the test with SR leukemia was 5.67% (active); in the test with RPMI-8226 leukemia, 71.7%; with OVCAR-8 ovarian, 66.7%; in the test with OVCAR-5 ovarian, 78.8%; with OVCAR-4 ovarian, 67.7%; in the test on SK-OV-3 ovarian, 10.8%. Besides, the growth in the test with IGROV1 ovarian was 9.02% (active); with OVCAR-3 ovarian, 49.7%; in the test on HS 578T breast it was 83.5%; with NCI/ADR-RES ovarian, 76.1%.

On to `N/C(=N\N=C\c1cc2ccccc2s1)N/N=C/c1cc2ccccc2s1`, for which the growth with SR leukemia was 96.8%; with RPMI-8226 leukemia it was 99.8%; in the test with OVCAR-8 ovarian it was 107%; in the test on OVCAR-5 ovarian, 104%; in the test on OVCAR-4 ovarian, 102%; in the test with SK-OV-3 ovarian, 94.3%. Also, the growth with IGROV1 ovarian was 93.7%; in the test with HS 578T breast, 102%; with NCI/ADR-RES ovarian, 103%.

With `CC1(C)CN(c2cnc(C(=O)Nc3cc(F)cc4cccnc34)cn2)CCN1`, the growth was 7.28% (active) with SR leukemia; 75.6% in the test with RPMI-8226 leukemia; 96.5% in the test on OVCAR-8 ovarian; 86.1% in the test on OVCAR-5 ovarian; 15% in the test on OVCAR-4 ovarian; 79.5% in the test with SK-OV-3 ovarian. For the same compound, the growth is 36.2% in the test on IGROV1 ovarian, 71.6% with HS 578T breast and 90.9% with NCI/ADR-RES ovarian.

Consider `CN1C(=O)N(C)[C@H]2NC(NN)=N[C@H]21`, for which the growth in the test on SR leukemia is 100%; with RPMI-8226 leukemia, 118%; in the test with OVCAR-8 ovarian, 103%; in the test with OVCAR-5 ovarian it was 98.8%; with OVCAR-4 ovarian it was 103%; in the test on SK-OV-3 ovarian, 121%. In addition, the growth in the test on IGROV1 ovarian is 98.9%; with HS 578T breast, 95.2%; with NCI/ADR-RES ovarian, 105%.

Turning to `Cc1ccc(C2CC(c3cccc(Nc4ccncc4)c3)=NN2c2cc(Cl)cc(Cl)c2)cc1` (centres undefined), the growth in the test on SR leukemia was 1.17% (active); in the test with RPMI-8226 leukemia, 16.1%; in the test with OVCAR-8 ovarian, -36.5% (active); with OVCAR-5 ovarian, 71.1%; in the test with OVCAR-4 ovarian, 15%; in the test with SK-OV-3 ovarian it was 83.4%. The growth is 15.3% in the test with IGROV1 ovarian, 62.6% in the test on HS 578T breast and 52.1% with NCI/ADR-RES ovarian.

The record behind these values is PubChem BioAssay (NCI).
